Data reported in article PMC4081100, “A DNA-binding-site landscape and regulatory network analysis for NAC transcription factors in Arabidopsis thaliana”.

Assays:
Experiment in all cases: universal protein binding microarray (PBM); transcription factors of Arabidopsis thaliana; high values mean tight binding
[1] = biological target: T1, GST-ANAC092(1-176) (Arabidopsis thaliana, UniProt Q9FKA0 1-176); conditions: protein: recombinant; tags: GST; chain copies: 2; dsDNA, one strand shown
T1 sequence: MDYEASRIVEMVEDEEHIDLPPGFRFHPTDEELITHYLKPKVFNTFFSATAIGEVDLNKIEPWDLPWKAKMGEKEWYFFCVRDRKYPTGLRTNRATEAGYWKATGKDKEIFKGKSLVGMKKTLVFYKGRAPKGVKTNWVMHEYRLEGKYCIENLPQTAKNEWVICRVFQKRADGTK
How it was run: (§1)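 Binding is expressed as the normalised enrichment score (E-score). Proteins carrying a GST tag, whether NAC-domain, full-length or DNA-binding-domain forms, were induced in cells, and zinc acetate was added for zinc-finger proteins. After purification on glutathione–Sepharose 4B and quantification by A280 or anti-GST western blot, each was applied in duplicate at 200 to 500 nM final to custom all-10-mer Agilent 4 × 180K arrays made double-stranded by primer extension. Gapped and ungapped 8-mers were scored.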

[2] = biological target: GST-NTL6(1-168) (Arabidopsis thaliana, UniProt Q9SCK6 1-168); conditions: protein: recombinant; tags: GST; chain copies: 2; dsDNA, one strand shown
How it was run: as §1

[3] = biological target: T2, GST-ANAC019 NAC domain (Arabidopsis thaliana, UniProt Q9C932 14-162); conditions: protein: recombinant; tags: GST; chain copies: 2; dsDNA, one strand shown
T2 sequence: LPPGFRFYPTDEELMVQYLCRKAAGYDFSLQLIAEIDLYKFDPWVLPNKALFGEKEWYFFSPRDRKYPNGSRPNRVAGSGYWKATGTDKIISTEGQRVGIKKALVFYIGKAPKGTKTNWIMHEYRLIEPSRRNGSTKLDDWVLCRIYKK
How it was run: as §1

[4] = biological target: T3, GST-ANAC055(1-171) (Arabidopsis thaliana, UniProt Q9LDY8 1-171); conditions: protein: recombinant; tags: GST; chain copies: 2; dsDNA, one strand shown
T3 sequence: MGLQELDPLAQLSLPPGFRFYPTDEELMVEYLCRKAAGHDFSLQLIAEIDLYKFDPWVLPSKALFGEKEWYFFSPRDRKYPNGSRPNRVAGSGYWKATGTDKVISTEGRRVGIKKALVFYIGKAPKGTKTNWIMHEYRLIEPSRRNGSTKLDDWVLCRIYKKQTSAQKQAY
How it was run: as §1

[5] = biological target: T4, GST-ATAF1 NAC domain (Arabidopsis thaliana, UniProt Q39013 7-158); conditions: protein: recombinant; tags: GST; chain copies: 2; dsDNA, one strand shown
T4 sequence: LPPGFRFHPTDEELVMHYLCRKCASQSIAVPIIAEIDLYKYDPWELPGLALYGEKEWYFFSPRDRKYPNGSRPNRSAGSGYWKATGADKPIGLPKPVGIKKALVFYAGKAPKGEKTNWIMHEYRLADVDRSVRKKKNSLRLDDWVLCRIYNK
How it was run: as §1

[6] = biological target: T5, GST-ANAC092(1-285) full length (Arabidopsis thaliana, UniProt Q9FKA0 1-285); conditions: protein: recombinant; tags: GST; chain copies: 2; dsDNA, one strand shown
T5 sequence: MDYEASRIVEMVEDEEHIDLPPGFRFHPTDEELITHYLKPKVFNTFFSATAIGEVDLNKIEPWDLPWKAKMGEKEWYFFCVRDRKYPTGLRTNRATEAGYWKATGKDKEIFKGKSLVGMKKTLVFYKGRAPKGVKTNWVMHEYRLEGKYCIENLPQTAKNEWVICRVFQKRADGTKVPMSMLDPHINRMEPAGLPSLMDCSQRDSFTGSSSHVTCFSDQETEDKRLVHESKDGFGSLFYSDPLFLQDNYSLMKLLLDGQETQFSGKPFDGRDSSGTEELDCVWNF
How it was run: as §1

[7] = biological target: T6, GST-NST2(1-184) (Arabidopsis thaliana, UniProt Q9M274 1-184); conditions: protein: recombinant; tags: GST; chain copies: 2; dsDNA, one strand shown
T6 sequence: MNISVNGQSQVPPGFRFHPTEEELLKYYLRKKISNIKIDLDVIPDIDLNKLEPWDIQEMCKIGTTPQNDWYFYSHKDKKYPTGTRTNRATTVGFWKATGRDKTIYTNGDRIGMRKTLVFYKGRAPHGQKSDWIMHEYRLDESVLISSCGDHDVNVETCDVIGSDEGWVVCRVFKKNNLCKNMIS
How it was run: as §1

[8] = biological target: T7, GST-NTL8 NAC domain (Arabidopsis thaliana, UniProt Q9XIN7 14-156); conditions: protein: recombinant; tags: GST; chain copies: 2; dsDNA, one strand shown
T7 sequence: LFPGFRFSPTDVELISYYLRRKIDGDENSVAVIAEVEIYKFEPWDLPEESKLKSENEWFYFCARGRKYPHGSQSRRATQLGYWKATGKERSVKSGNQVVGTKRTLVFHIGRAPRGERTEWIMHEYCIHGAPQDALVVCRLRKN
How it was run: as §1

[9] = biological target: T8, GST-SND1(1-203) (Arabidopsis thaliana, UniProt Q9LPI7 1-203); conditions: protein: recombinant; tags: GST; chain copies: 2; dsDNA, one strand shown
T8 sequence: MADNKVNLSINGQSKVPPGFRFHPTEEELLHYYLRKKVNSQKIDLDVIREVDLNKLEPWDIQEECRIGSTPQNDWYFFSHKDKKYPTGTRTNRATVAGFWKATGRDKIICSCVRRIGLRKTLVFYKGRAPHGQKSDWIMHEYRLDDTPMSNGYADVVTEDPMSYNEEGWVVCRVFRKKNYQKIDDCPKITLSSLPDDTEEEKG
How it was run: as §1

[10] = biological target: T9, GST-VND7 NAC domain (Arabidopsis thaliana, UniProt Q9C8W9 9-158); conditions: protein: recombinant; tags: GST; chain copies: 2; dsDNA, one strand shown
T9 sequence: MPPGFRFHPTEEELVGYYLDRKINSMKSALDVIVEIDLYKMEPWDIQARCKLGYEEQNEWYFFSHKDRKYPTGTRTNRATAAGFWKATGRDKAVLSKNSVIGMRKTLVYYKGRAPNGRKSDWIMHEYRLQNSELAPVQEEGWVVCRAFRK
How it was run: as §1

[11] = biological target: GST-WRKY1(266-371) (Arabidopsis thaliana, UniProt Q9SI37 266-371); conditions: protein: recombinant; tags: GST; dsDNA, one strand shown
How it was run: as §1

[12] = biological target: T10, GST-NAP(1-166) (Arabidopsis thaliana, UniProt O49255 1-166); conditions: protein: recombinant; tags: GST; chain copies: 2; dsDNA, one strand shown
T10 sequence: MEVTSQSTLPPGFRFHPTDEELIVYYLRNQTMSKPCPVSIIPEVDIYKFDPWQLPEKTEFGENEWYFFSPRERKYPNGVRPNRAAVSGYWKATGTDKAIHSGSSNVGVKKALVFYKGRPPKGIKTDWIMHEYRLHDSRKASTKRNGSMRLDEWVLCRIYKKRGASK
How it was run: as §1

Sequence of GST-NTL6(1-168) (Q9SCK6 1-168): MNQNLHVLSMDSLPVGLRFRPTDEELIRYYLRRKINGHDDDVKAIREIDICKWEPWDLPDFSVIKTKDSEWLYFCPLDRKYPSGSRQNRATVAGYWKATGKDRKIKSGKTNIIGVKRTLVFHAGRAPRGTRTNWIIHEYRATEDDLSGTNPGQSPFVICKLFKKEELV
Sequence of GST-WRKY1(266-371) (Q9SI37 266-371): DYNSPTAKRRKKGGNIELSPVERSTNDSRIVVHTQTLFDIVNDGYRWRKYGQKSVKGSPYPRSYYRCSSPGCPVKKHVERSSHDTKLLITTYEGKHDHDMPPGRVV

AAGAAACC showed a binding signal [1] of 0.246 E-score, a binding signal [2] of 0.261 E-score and a binding signal [3] of 0.0937 E-score. For the same sequence, the binding signal [4] was 0.135 E-score, the binding signal [5] was 0.177 E-score and the binding signal [6] was 0.311 E-score. For the same sequence, the binding signal [7] was 0.265 E-score, the binding signal [8] was 0.435 E-score and the binding signal [9] was 0.216 E-score. For the same sequence, the binding signal [10] was 0.139 E-score.
Work on CTTTCCTC yielded a binding signal [1] of 0.0932 E-score, a binding signal [2] of 0.104 E-score and a binding signal [3] of 0.0599 E-score. The binding signal [4] was 0.0748 E-score, the binding signal [8] was 0.453 E-score and the binding signal [9] was 0.147 E-score. The binding signal [10] was 0.0728 E-score.
Work on GTCAAACA yielded a binding signal [6] of 0.11 E-score, a binding signal [9] of 0.0891 E-score and a binding signal [10] of 0.0699 E-score. The binding signal [11] was 0.475 E-score.
In the case of ACCTTTCC, the binding signal [1] is reported as 0.188 E-score, the binding signal [2] is reported as 0.196 E-score and the binding signal [4] is reported as 0.0893 E-score. It also gave a binding signal [6] of 0.0538 E-score, a binding signal [7] of 0.0986 E-score and a binding signal [8] of 0.431 E-score. For the same sequence, the binding signal [9] was 0.143 E-score and the binding signal [10] was 0.0596 E-score.
For AAGTCAGT, the binding signal [9] was 0.0862 E-score and the binding signal [11] was 0.411 E-score.
Work on GAGGGTAA yielded a binding signal [1] of 0.0757 E-score, a binding signal [2] of 0.17 E-score and a binding signal [4] of 0.0669 E-score. It also gave a binding signal [5] of 0.123 E-score, a binding signal [6] of 0.109 E-score and a binding signal [7] of 0.173 E-score. It also gave a binding signal [8] of 0.474 E-score, a binding signal [9] of 0.108 E-score and a binding signal [10] of 0.079 E-score.
CGAAGCAA showed a binding signal [1] of 0.243 E-score, a binding signal [2] of 0.325 E-score and a binding signal [6] of 0.271 E-score. It also gave a binding signal [7] of 0.208 E-score, a binding signal [8] of 0.339 E-score and a binding signal [9] of 0.427 E-score. The binding signal [10] was 0.169 E-score.
Work on AAGTCAAT yielded a binding signal [2] of 0.118 E-score, a binding signal [5] of 0.126 E-score and a binding signal [6] of 0.119 E-score. The binding signal [9] was 0.0507 E-score and the binding signal [11] was 0.481 E-score.
Sequence GGGGTCAA has a binding signal [3] of 0.133 E-score, a binding signal [6] of 0.101 E-score and a binding signal [8] of 0.154 E-score. For the same sequence, the binding signal [9] was 0.0652 E-score and the binding signal [11] was 0.481 E-score.
With GAGTTGAC the binding signal [3] was 0.0811 E-score, the binding signal [7] was 0.102 E-score and the binding signal [9] was 0.0621 E-score. For the same sequence, the binding signal [11] was 0.476 E-score.
TAGGGAAA gave a binding signal [1] of 0.106 E-score, a binding signal [2] of 0.177 E-score and a binding signal [3] of 0.0861 E-score. For the same sequence, the binding signal [5] was 0.088 E-score, the binding signal [6] was 0.115 E-score and the binding signal [8] was 0.438 E-score. The binding signal [9] was 0.0953 E-score.
Sequence GTCAGTCA has a binding signal [6] of 0.1 E-score, a binding signal [9] of 0.0958 E-score and a binding signal [11] of 0.426 E-score.
Sequence AGTCAGAA has a binding signal [6] of 0.0656 E-score, a binding signal [12] of 0.0823 E-score and a binding signal [7] of 0.119 E-score. The binding signal [9] was 0.101 E-score and the binding signal [11] was 0.416 E-score.
In the case of CACGCGAA, the binding signal [1] is reported as 0.343 E-score, the binding signal [2] is reported as 0.17 E-score and the binding signal [4] is reported as 0.0997 E-score. The binding signal [6] was 0.402 E-score, the binding signal [7] was 0.188 E-score and the binding signal [8] was 0.0576 E-score. It also gave a binding signal [9] of 0.213 E-score.
CGTAGTCA showed a binding signal [3] of 0.0805 E-score, a binding signal [5] of 0.117 E-score and a binding signal [9] of 0.161 E-score. For the same sequence, the binding signal [11] was 0.405 E-score.
In the case of ACTGACCT, the binding signal [8] is reported as 0.109 E-score, the binding signal [9] is reported as 0.0503 E-score and the binding signal [11] is reported as 0.407 E-score.
Work on CTGTTGAC yielded a binding signal [1] of 0.105 E-score, a binding signal [3] of 0.107 E-score and a binding signal [6] of 0.0644 E-score. It also gave a binding signal [9] of 0.0669 E-score and a binding signal [11] of 0.48 E-score.
CGTCAAAG gave a binding signal [1] of 0.0844 E-score, a binding signal [3] of 0.0986 E-score and a binding signal [6] of 0.149 E-score. For the same sequence, the binding signal [7] was 0.102 E-score, the binding signal [9] was 0.199 E-score and the binding signal [11] was 0.427 E-score.
AGGGAAAG gave a binding signal [1] of 0.0861 E-score, a binding signal [2] of 0.115 E-score and a binding signal [3] of 0.129 E-score. It also gave a binding signal [8] of 0.473 E-score and a binding signal [9] of 0.114 E-score.
Sequence TAAAGTCA has a binding signal [5] of 0.0969 E-score, a binding signal [6] of 0.0547 E-score and a binding signal [9] of 0.0751 E-score. For the same sequence, the binding signal [11] was 0.465 E-score.
CGAAGGAA showed a binding signal [1] of 0.176 E-score, a binding signal [2] of 0.473 E-score and a binding signal [4] of 0.0644 E-score. For the same sequence, the binding signal [5] was 0.057 E-score, the binding signal [6] was 0.0784 E-score and the binding signal [12] was 0.0729 E-score. The binding signal [7] was 0.17 E-score, the binding signal [8] was 0.459 E-score and the binding signal [9] was 0.3 E-score.
GCGTCAAC was tested, and the binding signal [1] was 0.119 E-score, the binding signal [3] was 0.0778 E-score and the binding signal [6] was 0.109 E-score. The binding signal [7] was 0.0734 E-score, the binding signal [9] was 0.192 E-score and the binding signal [11] was 0.443 E-score.
AGGAAAGG was tested, and the binding signal [1] was 0.0968 E-score, the binding signal [2] was 0.0725 E-score and the binding signal [3] was 0.0699 E-score. For the same sequence, the binding signal [7] was 0.064 E-score, the binding signal [8] was 0.44 E-score and the binding signal [9] was 0.136 E-score.
